Sampled rows, rich in hits. Any-hit rate of the full collection: about 3.8%.
HepG2 tox – kills HepG2 cells in TGF-b inhibitor counter-screen. Potency, µM (titrated, usually from 46.1 µM), for inactives: at the top dose activity change, negative = cytotoxicity, hits mostly cytotoxic. AID 588856. 0.76% of 410,000 active. HepG2 CAGA-GFP viability, ATP luminescence, 18 h
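CellTiter-Glo luminescence gave cytotoxicity after 18 hours at 37 degrees C. The cells were HepG2 CAGA-GFP in 1% FBS DMEM, stimulated with 500 pg/mL TGF-beta after compound addition. %Activity was normalised to no-cell wells (complete cell-killing) and DMSO (no toxicity), and curves were fitted and classified.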
HT1080-NT tox – kills 2HG-producing HT-1080-NT fibrosarcoma cells | HT-1080-NT fibrosarcoma viability, CellTiter-Glo ATP luminescence, 48 h | Potency, µM (titrated, usually from 46.1 µM), for the others: top-dose activity, negative = less viability, actives largely listed as cytotoxic | 1.6% of 360,000 active | AID 686970;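 note: NT is the 2HG producing partner of a matched IDH1 knockdown line; 0% = DMSO-treated cells and -100% = media-only wells without cells; nearly all actives have a fitted effect of over 55% in size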
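Read-out is CellTiter-Glo luminescence after 10 minutes at room temperature, following 48 hours' compound treatment of HT-1080-NT cells (750 cells/well, RPMI, 5% FBS, 37 degrees C).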
S2 tox – cell viability loss in ATXN counter-screen | Potency, µM (highest dose often 56.7 µM), hits mostly cytotoxic | 0.49% of 400,000 active | S2 cells (HEK-293 line with an ATXN2-luciferase reporter) viability, CellTiter-Fluor protease fluorescence, 24 h | AID 651635; note: nearly all actives have a fitted effect of over 40% in size
HT1080 IDH1KD tx – toxicity to HT-1080 IDH1 knockdown cells (counter line) | HT-1080 IDH1 knockdown viability, ATP luminescence, 48 h | Potency, µM (series often up to 46.1 µM), without a hit: at the highest dose activity, negative = toxicity, actives largely listed as cytotoxic | 2% of 360,000 active | AID 686971;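 note: 0% = DMSO wells and -100% = cell-free medium wells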
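IDH1KD HT-1080 cells, 750/well, RPMI + 5% FBS; compound pinned after 2 h settling; 48 h, 37 °C; CellTiter-Glo luminescence; % activity normalised to DMSO and no-cell wells; curves fitted, classed by r2 and efficacy.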
TGFb inhibitor – TGF-b pathway inhibition; 1.2% of 410,000 active; HepG2 CAGA-GFP TGF-b/SMAD3 reporter, GFP fluorescence, 18 h; TGF-beta stimulated, 500 pg/mL final; AID 588855; Potency, µM (titrated, usually from 46.1 µM), for inactives: at the top dose activity, negative = inhibition, actives largely listed as inhibitors; note: % is set by controls: 0 for no effect and ±100 for the full control effect; nearly all actives have a fitted effect of over 65% in size
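TGF-beta reporter screen: HEPG2 CAGA-GFP, 1% FBS, 500 pg/mL TGF-beta final, 18 h; per-cell GFP summed per well; curves fitted and categorized by class.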
ATXN2 expr inh – ATXN2 expression inhibition. HEK-293 ATXN2-luciferase reporter, luminescence, 24 h. Potency, µM (series often up to 57 µM), for inactives: at the highest dose activity change, negative = inhibition, usual class: inhibitors. 0.72% of 360,000 active. AID 1745845; note: % is set by controls: 0 for no effect and ±100 for the full control effect; nearly all actives have a fitted effect of over 55% in size
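ATXN2-luciferase reporter cells (luciferase flanked by upstream and downstream ATXN2 gene portions) were treated 24 h at 37 °C with compounds at up to 57 uM. SteadyGlo luminescence gave expression; GF-AFC fluorescence gave viability.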
The depositor's hits bear a star; i = inactive; ? = inconclusive; nt = no result shown; [ ] = another dose, or the depositor's remark. Calls come from the whole dose curve; as a rule, active = well fitted curve in the direction sought with a large enough effect; inconclusive = small, poorly fitted or top-dose-only effect, or another doubt; inactive = no such curve, though single readings can be large; an effect the other way counts as inactive or inconclusive. Potency is the fitted concentration of half-maximal effect.

SMILES	HepG2 tox	HT1080-NT tox	S2 tox	HT1080 IDH1KD tx	TGFb inhibitor	ATXN2 expr inh
O=S(=O)(c1ccccc1)c1nc(-c2ccco2)oc1NCc1cccnc1	11µM*	1%	i	0%	-7%	8%
CN1\C(=C/C=C/C=C/C=[N+](C)C)C(C)(C)c2ccccc21	-34%	?	18µM*	?	?	nt
Cc1ccc(CN(Cc2ccco2)c2cnc(S(C)(=O)=O)nc2C(=O)Nc2ccccc2Br)o1	-10%	nt	i	nt	-6%	7%
CCCCn1c(=O)[nH]c(=O)c2c1nc(-c1ccc(OC)c(Br)c1)n2CC(C)C	-12%	29µM*	?	23µM*	?	?
CCOc1ccc(OCc2ccc(C(=O)NN=Cc3ccc[nH]3)cc2)cc1	-17%	0.65µM*	?	?	-20%	?
CC(=O)N1CCc2cc(S(=O)(=O)NCCC3=CCCCC3)ccc21	-4%	-9%	i	21µM*	-18%	?
CC1CN(C(=O)N2CCC(C(=O)NCc3ccccc3F)CC2)c2cc(Cl)ccc2O1 (stereo unspecified)	-29%	nt	nt	nt	-15%	nt
Cc1ccc(Nc2nc(C)nc(N)c2S(=O)(=O)c2ccccc2)cc1	-1%	nt	i	nt	7%	13%
CCOc1ccccc1-c1noc(CCCC(=O)Nc2cccc(C(F)(F)F)c2)n1	-35%	nt	?	nt	?	0%
CN(C)CCNC(=O)c1cc2c(s1)-c1ccc(Cl)cc1SC2	11µM*	?	?	?	11µM*	nt
Cc1c(C(=O)NCc2cccnc2)oc2ccc(S(=O)(=O)N3CCCCC3)cc12	-41%	?	i	14µM*	-4%	-17%
CCOc1cc(C(=O)NCCc2csc(-c3ccc(C)cc3)n2)cc(OCC)c1OCC	-7%	nt	nt	nt	?	nt
Cc1ccc(C(=O)Nc2ncc([N+](=O)[O-])s2)cc1	-70%	18µM*	?	23µM*	?	2.8µM*
Cc1ccc2ncc(C(=O)NC(C)c3ccccc3)c(=O)n2c1 (stereo unspecified)	-7%	nt	i	nt	-8%	0%
CCOc1ccc(C(=O)Nc2ccc(S(=O)(=O)N3C[C@@H]4C[C@@H](C3)c3cccc(=O)n3C4)cc2)cc1	-9%	?	i	23µM*	-12%	-21%
O=C(O)c1ccc(CN2C(=O)c3cccc4c([N+](=O)[O-])ccc(c34)C2=O)cc1	-8%	?	nt	?	59%	?
CCOC(=O)C1CCCN(C(=O)c2cc3c(-c4cccc(OC)c4)nn(C)c3s2)C1 (stereo unspecified)	-9%	?	i	18µM*	-5%	-29%
O=C(CSc1ncnc2nc[nH]c12)c1ccc2ccccc2c1	-32%	23µM*	i	?	-3%	15%
COc1ccc(/C=C/C(=O)N2CCc3c(cnc(C)c3CNC(=O)c3ccsc3)C2)cc1OC	nt	nt	i	nt	nt	nt
CC(=O)Nc1ccc(/C=C2\C=Cc3ccccc32)cc1	-29%	nt	nt	nt	1%	nt
COc1cc2c(cc1OC)C(C)N(C(=O)Nc1cc(C)cc(C)c1)CC2 (stereo unspecified)	-17%	6.5µM*	?	7.3µM*	-22%	nt
C[C@H](CO)N1C[C@H](C)[C@@H](CN(C)Cc2ccc(Cl)c(Cl)c2)Oc2c(NC(=O)C3CC3)cccc2C1=O	-40%	-30%	nt	-4%	?	?
Cc1ccccc1-c1nc(CS(=O)(=O)CC(=O)Nc2c(C)cccc2C)c(C)o1	-62%	nt	i	nt	11µM*	?
CC(C)Oc1ccc(CCN=C(N)N=C(N)N)cc1Cl	-7%	-19%	i	23µM*	-9%	nt
Cc1c(C(=O)NC2CCCCC2)sc2ncnc(NCCN(C)C)c12	nt	nt	i	nt	nt	nt
SMILES	HepG2 tox	HT1080-NT tox	S2 tox	HT1080 IDH1KD tx	TGFb inhibitor	ATXN2 expr inh
COc1cccc(Nc2nc(N)c([N+](=O)[O-])c(NCc3ccccc3)n2)c1	-37%	-17%	nt	?	?	nt
Cc1noc(C)c1CSc1nc2ccccc2nc1NS(=O)(=O)c1ccc(Cl)cc1	-46%	?	i	?	7.9µM*	-26%
Cc1noc(-c2ccc(CSCCC(=O)O)cc2)c1NC(=O)OC(C)c1ccccc1Cl (stereo unspecified)	nt	nt	nt	nt	nt	11%
O=C(CN1CCCCCCC1)N/N=C/c1ccc([N+](=O)[O-])o1	20µM*	-14%	i	-29%	13µM*	-20%
CCOc1ccc2nc(NC(=O)Nc3ccccc3)sc2c1	-16%	-3%	i	-22%	-4%	74%
O=C(Nc1nnc(C2CC2)o1)c1ccc(S(=O)(=O)N2CCCc3ccccc32)cc1	-6%	?	?	?	?	16µM*
c1ccc(N/N=C2\CCCc3ccccc32)nc1	-19%	0%	i	-2%	0%	-31%
Cc1ccc(Cn2c(C(CO)Nc3nc(-c4ccc(F)cc4)cs3)nc3ccccc32)cc1 (stereo unspecified)	16%	?	nt	?	-3%	?
CCCN1CCN(CCCNC(=O)c2cc3c(Cl)nc4ccccc4c3s2)CC1	13µM*	nt	?	nt	?	?
CCCN1CCc2c(sc(NC(=O)c3ccc(S(=O)(=O)N4CCN(C(=O)OCC)CC4)cc3)c2C(N)=O)C1	-61%	7.3µM*	?	6.5µM*	1%	?
O=C(CCn1cnc(-c2ccccc2)c1-c1ccccc1)N/N=C/c1ccc(O)cc1	-16%	?	?	?	0%	-34%
CC1(C)CC(=O)C2=C(C1)c1c(ccc3ccccc13)NC2c1ccc(OCC(=O)O)cc1 (stereo unspecified)	1%	-2%	nt	2%	0%	nt
COc1ccc(C(=O)/C=C2\Sc3ccccc3N2C)cc1	-12%	-1%	nt	-7%	9%	33%[11.3 µM]
Cc1cc([N+](=O)[O-])nn1Cc1ccc(C(=O)N/N=C/c2ccc(O)cc2O)cc1	-14%	?	?	2.1µM*	?	?
Cc1cc2c3c(c1C)C1(C(=O)N3C(C)(C)CC2C)C(C#N)=C(N)Oc2cc(O)ccc21 (stereo unspecified)	-39%	?	22µM*	?	?	?
